Laboratory results: article PMC7862700, “An all-to-all approach to the identification of sequence-specific readers for epigenetic DNA modifications on cytosine”

What was measured:
Assay in all cases: DAPPL (digital affinity profiling via proximity ligation, sequencing); 10 mM Tris-HCl pH 7.5, 50 mM NaCl, 1 mM DTT, 4% glycerol, room temperature, 30 min; GST-TFs on glutathione beads, 16-mer random dsDNA library, 0.1% formaldehyde crosslink after washing; high values mean tight binding
[1] = target: T1, FEV (Homo sapiens, UniProt Q99581 1-238); conditions: protein: recombinant; tags: N-terminal GST; dsDNA, one strand shown
T1 sequence: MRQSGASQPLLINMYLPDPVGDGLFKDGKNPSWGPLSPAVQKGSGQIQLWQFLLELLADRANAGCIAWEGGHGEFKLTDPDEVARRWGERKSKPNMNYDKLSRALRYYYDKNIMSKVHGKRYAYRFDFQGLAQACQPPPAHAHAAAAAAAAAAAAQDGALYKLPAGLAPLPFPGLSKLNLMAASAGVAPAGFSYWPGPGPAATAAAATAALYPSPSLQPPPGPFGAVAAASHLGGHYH
Summary of the method: (§1)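 Yeast served to express human transcription factors as GST fusions, which were then captured on glutathione beads and labelled with DNA barcodes. Pooled with a tag-only sample, they were incubated with 200 nmole of a 16-mer random double-stranded DNA library for 30 min at room temperature in Tris/NaCl/DTT/glycerol buffer, washed, crosslinked with 0.1% formaldehyde, ligated by proximity, amplified by PCR and sequenced. Dividing each hexamer's read frequency for a factor by its frequency for the tag-only sample gives the binding signal.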

[2] = target: ETV5 (Homo sapiens, UniProt P41161 1-510); conditions: protein: recombinant; tags: N-terminal GST; dsDNA, one strand shown
Summary of the method: as §1

[3] = target: HSF1 (Homo sapiens, UniProt Q00613 1-529); conditions: protein: recombinant; tags: N-terminal GST; chain copies: 3; dsDNA, one strand shown
Summary of the method: as §1

[4] = target: T2, SPIC (Homo sapiens, UniProt Q8N5J4 1-248); conditions: protein: recombinant; tags: N-terminal GST; dsDNA, one strand shown
T2 sequence: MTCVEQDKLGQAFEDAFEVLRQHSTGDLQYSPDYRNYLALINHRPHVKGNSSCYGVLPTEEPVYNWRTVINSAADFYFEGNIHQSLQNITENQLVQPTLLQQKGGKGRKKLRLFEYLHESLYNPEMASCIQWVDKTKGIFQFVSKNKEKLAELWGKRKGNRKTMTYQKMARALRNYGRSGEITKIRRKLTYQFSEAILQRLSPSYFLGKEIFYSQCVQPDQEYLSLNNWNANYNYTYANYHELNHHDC
Summary of the method: as §1

[5] = target: ELF4 (Homo sapiens, UniProt Q99607 1-663); conditions: protein: recombinant; tags: N-terminal GST; dsDNA, one strand shown
Summary of the method: as §1

[6] = target: T3, ELK4 (Homo sapiens, UniProt P28324-2 1-405); conditions: protein: recombinant; tags: N-terminal GST; dsDNA, one strand shown
T3 sequence: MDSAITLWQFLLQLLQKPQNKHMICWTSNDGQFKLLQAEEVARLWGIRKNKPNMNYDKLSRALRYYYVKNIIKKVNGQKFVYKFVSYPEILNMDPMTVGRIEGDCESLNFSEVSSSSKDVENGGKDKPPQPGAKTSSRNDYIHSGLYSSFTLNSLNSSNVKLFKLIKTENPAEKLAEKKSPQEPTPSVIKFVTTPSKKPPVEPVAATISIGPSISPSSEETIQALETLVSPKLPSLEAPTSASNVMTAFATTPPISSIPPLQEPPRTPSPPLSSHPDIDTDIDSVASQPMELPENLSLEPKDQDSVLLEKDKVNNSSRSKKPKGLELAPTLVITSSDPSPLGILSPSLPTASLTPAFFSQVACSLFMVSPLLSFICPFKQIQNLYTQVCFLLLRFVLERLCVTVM
Summary of the method: as §1

[7] = target: T4, ETV2 (Homo sapiens, UniProt O00321 1-342); conditions: protein: recombinant; tags: N-terminal GST; dsDNA, one strand shown
T4 sequence: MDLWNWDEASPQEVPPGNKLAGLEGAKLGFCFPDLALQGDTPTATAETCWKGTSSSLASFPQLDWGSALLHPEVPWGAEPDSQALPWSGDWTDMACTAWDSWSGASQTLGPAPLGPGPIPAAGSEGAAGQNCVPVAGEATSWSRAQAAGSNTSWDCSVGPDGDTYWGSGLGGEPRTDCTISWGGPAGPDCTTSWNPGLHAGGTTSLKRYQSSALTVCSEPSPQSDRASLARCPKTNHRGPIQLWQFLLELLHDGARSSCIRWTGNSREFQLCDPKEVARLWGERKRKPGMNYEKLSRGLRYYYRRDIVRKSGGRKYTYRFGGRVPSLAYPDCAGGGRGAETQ
Summary of the method: as §1

[8] = target: T5, ELF3 (Homo sapiens, UniProt P78545 1-371); conditions: protein: recombinant; tags: N-terminal GST; dsDNA, one strand shown
T5 sequence: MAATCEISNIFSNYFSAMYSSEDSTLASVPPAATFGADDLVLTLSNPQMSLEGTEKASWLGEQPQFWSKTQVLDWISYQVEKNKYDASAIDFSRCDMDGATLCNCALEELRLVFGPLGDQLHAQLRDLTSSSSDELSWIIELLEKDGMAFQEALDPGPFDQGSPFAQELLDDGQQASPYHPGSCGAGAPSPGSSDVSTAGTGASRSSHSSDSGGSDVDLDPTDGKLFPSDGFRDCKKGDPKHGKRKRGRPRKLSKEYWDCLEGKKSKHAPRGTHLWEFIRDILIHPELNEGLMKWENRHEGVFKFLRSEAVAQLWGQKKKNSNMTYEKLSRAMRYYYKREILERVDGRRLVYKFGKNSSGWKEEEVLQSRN
Summary of the method: as §1

[9] = target: CRX (Homo sapiens, UniProt O43186 1-299); conditions: protein: recombinant; tags: N-terminal GST; dsDNA, one strand shown
Summary of the method: as §1

[10] = target: ETV1 (Homo sapiens, UniProt P50549 1-477); conditions: protein: recombinant; tags: N-terminal GST; dsDNA, one strand shown
Summary of the method: as §1

[11] = target: T6, ERF (Homo sapiens, UniProt P50548 1-548); conditions: protein: recombinant; tags: N-terminal GST; dsDNA, one strand shown
T6 sequence: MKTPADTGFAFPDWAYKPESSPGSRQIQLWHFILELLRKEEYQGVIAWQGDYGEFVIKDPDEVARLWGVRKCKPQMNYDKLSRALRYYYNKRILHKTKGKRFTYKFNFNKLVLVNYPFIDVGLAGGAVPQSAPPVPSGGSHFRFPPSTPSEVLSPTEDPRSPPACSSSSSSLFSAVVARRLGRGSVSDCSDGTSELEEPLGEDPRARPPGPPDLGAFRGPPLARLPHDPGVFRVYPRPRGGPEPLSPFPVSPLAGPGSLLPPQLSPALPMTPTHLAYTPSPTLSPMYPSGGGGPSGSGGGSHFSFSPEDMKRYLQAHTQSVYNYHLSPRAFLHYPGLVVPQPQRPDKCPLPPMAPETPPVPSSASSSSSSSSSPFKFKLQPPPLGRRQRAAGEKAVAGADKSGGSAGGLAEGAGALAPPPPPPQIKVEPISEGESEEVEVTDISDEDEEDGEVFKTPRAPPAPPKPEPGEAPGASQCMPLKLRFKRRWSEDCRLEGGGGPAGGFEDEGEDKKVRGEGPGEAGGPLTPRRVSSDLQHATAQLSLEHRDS
Summary of the method: as §1

[12] = target: T7, ETV3L (Homo sapiens, UniProt Q6ZN32 1-361); conditions: protein: recombinant; tags: N-terminal GST; dsDNA, one strand shown
T7 sequence: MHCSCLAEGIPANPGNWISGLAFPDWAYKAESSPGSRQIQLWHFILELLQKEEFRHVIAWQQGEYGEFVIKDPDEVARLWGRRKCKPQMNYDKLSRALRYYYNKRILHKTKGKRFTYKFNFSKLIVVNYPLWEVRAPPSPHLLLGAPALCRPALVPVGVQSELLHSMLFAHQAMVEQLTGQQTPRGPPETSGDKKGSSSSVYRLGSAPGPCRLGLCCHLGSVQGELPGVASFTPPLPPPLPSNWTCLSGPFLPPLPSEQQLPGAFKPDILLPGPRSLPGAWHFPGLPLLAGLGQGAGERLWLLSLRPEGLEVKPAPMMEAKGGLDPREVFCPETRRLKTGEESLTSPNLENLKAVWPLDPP
Summary of the method: as §1

[13] = target: T8, ETS2 (Homo sapiens, UniProt P15036 1-469); conditions: protein: recombinant; tags: N-terminal GST; dsDNA, one strand shown
T8 sequence: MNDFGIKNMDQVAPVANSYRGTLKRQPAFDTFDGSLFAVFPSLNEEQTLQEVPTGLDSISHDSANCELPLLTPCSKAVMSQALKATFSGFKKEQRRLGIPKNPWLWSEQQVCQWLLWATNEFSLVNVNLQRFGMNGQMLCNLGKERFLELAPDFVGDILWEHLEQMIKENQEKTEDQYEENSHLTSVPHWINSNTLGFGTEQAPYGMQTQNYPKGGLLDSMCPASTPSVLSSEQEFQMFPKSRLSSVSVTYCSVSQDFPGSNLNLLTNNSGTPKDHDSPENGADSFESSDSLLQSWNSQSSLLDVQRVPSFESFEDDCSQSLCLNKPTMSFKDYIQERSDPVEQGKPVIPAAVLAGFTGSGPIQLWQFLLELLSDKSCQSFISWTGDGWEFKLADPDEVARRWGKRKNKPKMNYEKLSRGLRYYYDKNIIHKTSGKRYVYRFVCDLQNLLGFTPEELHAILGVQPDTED
Summary of the method: as §1

[14] = target: T9, SPDEF (Homo sapiens, UniProt O95238 1-335); conditions: protein: recombinant; tags: N-terminal GST; dsDNA, one strand shown
T9 sequence: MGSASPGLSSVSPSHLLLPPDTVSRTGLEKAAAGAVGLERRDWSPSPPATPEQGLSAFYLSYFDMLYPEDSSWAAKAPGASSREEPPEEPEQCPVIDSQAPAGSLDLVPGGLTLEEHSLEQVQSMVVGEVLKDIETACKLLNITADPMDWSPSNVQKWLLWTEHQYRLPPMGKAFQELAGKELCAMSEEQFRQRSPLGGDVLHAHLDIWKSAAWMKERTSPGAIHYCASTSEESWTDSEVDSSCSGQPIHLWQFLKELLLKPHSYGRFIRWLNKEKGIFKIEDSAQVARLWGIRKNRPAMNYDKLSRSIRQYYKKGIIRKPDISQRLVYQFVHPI
Summary of the method: as §1

[15] = target: T10, ETV7 (Homo sapiens, UniProt Q9Y603 1-341); conditions: protein: recombinant; tags: N-terminal GST; dsDNA, one strand shown
T10 sequence: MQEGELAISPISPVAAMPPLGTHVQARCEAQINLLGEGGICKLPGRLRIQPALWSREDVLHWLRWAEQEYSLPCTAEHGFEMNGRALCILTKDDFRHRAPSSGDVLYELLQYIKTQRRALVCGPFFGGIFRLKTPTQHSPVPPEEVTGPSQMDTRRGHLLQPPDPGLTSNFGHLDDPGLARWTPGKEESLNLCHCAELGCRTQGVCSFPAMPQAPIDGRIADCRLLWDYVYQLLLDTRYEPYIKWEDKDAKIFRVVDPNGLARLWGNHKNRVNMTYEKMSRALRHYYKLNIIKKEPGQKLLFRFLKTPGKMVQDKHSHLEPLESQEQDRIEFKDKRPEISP
Summary of the method: as §1

[16] = target: T11, ELF5 (Homo sapiens, UniProt Q9UKW6-2 1-255); conditions: protein: recombinant; tags: N-terminal GST; dsDNA, one strand shown
T11 sequence: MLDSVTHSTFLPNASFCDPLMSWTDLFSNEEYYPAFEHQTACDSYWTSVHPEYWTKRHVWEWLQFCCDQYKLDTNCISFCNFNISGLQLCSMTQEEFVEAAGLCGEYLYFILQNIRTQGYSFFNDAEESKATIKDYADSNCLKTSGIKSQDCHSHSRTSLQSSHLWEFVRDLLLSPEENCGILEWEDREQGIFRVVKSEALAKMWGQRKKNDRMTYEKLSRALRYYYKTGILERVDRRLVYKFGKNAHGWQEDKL
Summary of the method: as §1

[17] = target: T12, ETV3 (Homo sapiens, UniProt P41162-2 1-143); conditions: protein: recombinant; tags: N-terminal GST; dsDNA, one strand shown
T12 sequence: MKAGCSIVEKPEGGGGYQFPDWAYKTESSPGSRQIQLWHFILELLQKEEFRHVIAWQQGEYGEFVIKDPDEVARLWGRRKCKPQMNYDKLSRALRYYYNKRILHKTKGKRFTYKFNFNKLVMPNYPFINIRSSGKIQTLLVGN
Summary of the method: as §1

[18] = target: ETV6 (Homo sapiens, UniProt P41212 1-452); conditions: protein: recombinant; tags: N-terminal GST; dsDNA, one strand shown
Summary of the method: as §1

Chain of CRX (O43186 whole entry): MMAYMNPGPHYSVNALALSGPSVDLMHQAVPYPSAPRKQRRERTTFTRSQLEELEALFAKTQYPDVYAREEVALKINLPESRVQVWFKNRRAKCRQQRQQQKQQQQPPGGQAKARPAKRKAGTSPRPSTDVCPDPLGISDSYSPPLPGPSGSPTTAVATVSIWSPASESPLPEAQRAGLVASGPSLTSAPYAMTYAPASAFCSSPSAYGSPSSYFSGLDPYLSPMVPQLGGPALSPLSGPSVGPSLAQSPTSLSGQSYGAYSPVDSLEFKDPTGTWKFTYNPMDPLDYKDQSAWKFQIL
Chain of HSF1 (Q00613 whole entry): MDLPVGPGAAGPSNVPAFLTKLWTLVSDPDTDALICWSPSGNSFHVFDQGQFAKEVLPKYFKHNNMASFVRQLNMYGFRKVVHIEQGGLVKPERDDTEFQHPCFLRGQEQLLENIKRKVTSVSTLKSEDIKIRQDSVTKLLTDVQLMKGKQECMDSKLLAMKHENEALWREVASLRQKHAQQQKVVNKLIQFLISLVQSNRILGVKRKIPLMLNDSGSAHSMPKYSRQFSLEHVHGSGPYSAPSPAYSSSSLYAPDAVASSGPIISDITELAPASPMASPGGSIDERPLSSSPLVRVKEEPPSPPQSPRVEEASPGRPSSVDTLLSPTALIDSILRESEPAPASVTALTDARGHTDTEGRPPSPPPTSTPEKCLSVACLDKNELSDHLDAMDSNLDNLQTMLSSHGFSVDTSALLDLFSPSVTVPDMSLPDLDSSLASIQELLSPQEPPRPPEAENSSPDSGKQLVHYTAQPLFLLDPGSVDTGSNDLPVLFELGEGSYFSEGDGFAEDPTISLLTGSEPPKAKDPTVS
Chain of ETV5 (P41161 whole entry): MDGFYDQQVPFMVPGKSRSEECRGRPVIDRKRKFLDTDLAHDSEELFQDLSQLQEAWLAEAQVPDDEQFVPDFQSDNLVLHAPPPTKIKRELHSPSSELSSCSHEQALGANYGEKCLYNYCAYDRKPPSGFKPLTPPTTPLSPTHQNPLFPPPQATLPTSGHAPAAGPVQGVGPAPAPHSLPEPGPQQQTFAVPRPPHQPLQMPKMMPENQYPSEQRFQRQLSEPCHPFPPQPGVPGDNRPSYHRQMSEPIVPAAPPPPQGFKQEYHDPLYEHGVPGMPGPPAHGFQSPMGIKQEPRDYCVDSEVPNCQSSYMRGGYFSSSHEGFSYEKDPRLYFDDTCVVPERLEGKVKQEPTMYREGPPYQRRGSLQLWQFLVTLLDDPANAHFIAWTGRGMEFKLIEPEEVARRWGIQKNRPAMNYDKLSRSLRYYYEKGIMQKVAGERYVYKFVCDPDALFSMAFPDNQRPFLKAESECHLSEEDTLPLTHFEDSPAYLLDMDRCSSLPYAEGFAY
Chain of ETV1 (P50549 whole entry): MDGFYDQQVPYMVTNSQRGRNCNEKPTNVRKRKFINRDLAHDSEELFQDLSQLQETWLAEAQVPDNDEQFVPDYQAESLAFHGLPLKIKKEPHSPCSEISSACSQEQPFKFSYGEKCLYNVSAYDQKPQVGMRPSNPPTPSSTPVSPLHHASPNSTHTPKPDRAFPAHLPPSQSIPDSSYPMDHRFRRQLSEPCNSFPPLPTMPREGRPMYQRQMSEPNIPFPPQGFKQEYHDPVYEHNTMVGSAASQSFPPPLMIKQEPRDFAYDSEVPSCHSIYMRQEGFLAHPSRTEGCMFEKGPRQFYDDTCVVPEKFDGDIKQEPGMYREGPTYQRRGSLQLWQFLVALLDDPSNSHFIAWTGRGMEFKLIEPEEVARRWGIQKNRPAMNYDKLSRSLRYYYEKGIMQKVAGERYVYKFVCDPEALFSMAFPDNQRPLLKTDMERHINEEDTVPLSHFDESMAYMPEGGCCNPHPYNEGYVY
Chain of ELF4 (Q99607 whole entry): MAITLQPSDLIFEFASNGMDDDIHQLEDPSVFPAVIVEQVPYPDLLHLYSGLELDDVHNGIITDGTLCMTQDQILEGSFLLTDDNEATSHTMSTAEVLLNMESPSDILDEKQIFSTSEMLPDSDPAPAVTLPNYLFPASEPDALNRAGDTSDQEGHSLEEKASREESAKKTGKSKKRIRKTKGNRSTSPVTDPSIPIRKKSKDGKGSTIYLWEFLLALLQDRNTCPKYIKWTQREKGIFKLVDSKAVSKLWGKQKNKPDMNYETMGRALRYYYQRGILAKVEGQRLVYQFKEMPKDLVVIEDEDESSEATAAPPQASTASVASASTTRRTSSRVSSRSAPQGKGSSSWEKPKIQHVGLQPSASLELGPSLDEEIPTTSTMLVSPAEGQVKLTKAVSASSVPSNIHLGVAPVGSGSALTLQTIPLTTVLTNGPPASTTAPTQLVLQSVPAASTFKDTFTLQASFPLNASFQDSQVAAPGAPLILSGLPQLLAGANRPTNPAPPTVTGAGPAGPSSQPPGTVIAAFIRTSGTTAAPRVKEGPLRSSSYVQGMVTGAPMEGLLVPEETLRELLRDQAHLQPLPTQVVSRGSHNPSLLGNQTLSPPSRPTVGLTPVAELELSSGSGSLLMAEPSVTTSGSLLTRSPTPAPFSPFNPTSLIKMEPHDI
Chain of ETV6 (P41212 whole entry): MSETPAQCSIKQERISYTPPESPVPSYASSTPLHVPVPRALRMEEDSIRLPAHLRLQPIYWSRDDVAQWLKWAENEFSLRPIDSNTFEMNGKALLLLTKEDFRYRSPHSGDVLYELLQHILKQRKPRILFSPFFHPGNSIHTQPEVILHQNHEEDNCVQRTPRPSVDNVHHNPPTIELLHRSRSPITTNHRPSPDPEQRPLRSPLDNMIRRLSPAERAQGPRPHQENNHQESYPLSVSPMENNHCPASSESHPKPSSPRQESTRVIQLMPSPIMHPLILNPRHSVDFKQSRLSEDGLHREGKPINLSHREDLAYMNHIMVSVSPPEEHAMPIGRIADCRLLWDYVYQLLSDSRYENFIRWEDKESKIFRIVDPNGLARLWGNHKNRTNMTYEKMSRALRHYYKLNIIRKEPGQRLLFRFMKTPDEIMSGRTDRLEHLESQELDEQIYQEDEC

Sequence	binding signal [1]	binding signal [2]	binding signal [3]	binding signal [4]	binding signal [5]	binding signal [6]	binding signal [7]	binding signal [8]	binding signal [9]	binding signal [10]	binding signal [11]	binding signal [12]	binding signal [13]	binding signal [14]	binding signal [15]	binding signal [16]	binding signal [17]	binding signal [18]
TCTTAA	1.24 fold enrichment (6-mer frequency, TF over GST control)	1.2 fold enrichment (6-mer frequency, TF over GST control)	1.88 fold enrichment (6-mer frequency, TF over GST control)	1.2 fold enrichment (6-mer frequency, TF over GST control)	1.19 fold enrichment (6-mer frequency, TF over GST control)	1.18 fold enrichment (6-mer frequency, TF over GST control)	1.25 fold enrichment (6-mer frequency, TF over GST control)	1.24 fold enrichment (6-mer frequency, TF over GST control)	2.69 fold enrichment (6-mer frequency, TF over GST control)	1.12 fold enrichment (6-mer frequency, TF over GST control)	1.19 fold enrichment (6-mer frequency, TF over GST control)	1.37 fold enrichment (6-mer frequency, TF over GST control)	1.22 fold enrichment (6-mer frequency, TF over GST control)	1.28 fold enrichment (6-mer frequency, TF over GST control)	1.27 fold enrichment (6-mer frequency, TF over GST control)	1.2 fold enrichment (6-mer frequency, TF over GST control)	1.23 fold enrichment (6-mer frequency, TF over GST control)	1.26 fold enrichment (6-mer frequency, TF over GST control)
ATATAA	1.15 fold enrichment (6-mer frequency, TF over GST control)	1.15 fold enrichment (6-mer frequency, TF over GST control)	1.34 fold enrichment (6-mer frequency, TF over GST control)	1.1 fold enrichment (6-mer frequency, TF over GST control)	1.18 fold enrichment (6-mer frequency, TF over GST control)	1.29 fold enrichment (6-mer frequency, TF over GST control)	1.24 fold enrichment (6-mer frequency, TF over GST control)	1.28 fold enrichment (6-mer frequency, TF over GST control)	1.68 fold enrichment (6-mer frequency, TF over GST control)	1.16 fold enrichment (6-mer frequency, TF over GST control)	1.16 fold enrichment (6-mer frequency, TF over GST control)	1.23 fold enrichment (6-mer frequency, TF over GST control)	1.2 fold enrichment (6-mer frequency, TF over GST control)	1.19 fold enrichment (6-mer frequency, TF over GST control)	1.16 fold enrichment (6-mer frequency, TF over GST control)	1.16 fold enrichment (6-mer frequency, TF over GST control)	1.27 fold enrichment (6-mer frequency, TF over GST control)	1.25 fold enrichment (6-mer frequency, TF over GST control)
